In PubChem BioAssay (NCATS):
Unmarked numbers belong to inactive results. Results filed as inconclusive are left out. Calls of active or inactive are those of the source. Unless noted, calls come from the whole dose curve; as a rule, active = well fitted curve in either direction with a large enough effect (not every such curve was filed as active); inconclusive = small, poorly fitted or top-dose-only effect, or another doubt; inactive = flat fitted curve, though single readings scatter.

Legend:
[1] = biological target: Lysosomal acid glucosylceramidase (Homo sapiens) (UniProt P04062); assay: Glucocerebrosidase-p2 (AID 348; in the data active = potency below about 10 µM; note: potency is the fitted concentration of half-maximal effect); details: purified GBA, blue fluorogenic substrate, 40 min
How it was run: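 Compounds titrated from 0.6 nM upwards against 0.2 nM enzyme in pH 5.9 citric acid/KH2PO4, taurocholate, tween-20; blue fluorogenic substrate 80 uM, 40 min room temperature, stopped and read Ex 365/Em 440 for AC50.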

[2] = AP1 Signaling Pathway (AID 357); details: ME-180 AP-1-bla reporter, EGF-induced, beta-lactamase ratio, 5 h; at 7.69 µM (top of the series) unless noted; note: % is set by controls: 0 for no effect and ±100 for the full control effect
How it was run: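 AP-1-bla ME-180 cells with beta-lactamase reporter under AP-1 response element, stimulated with EC50 EGF; compounds titrated, 5 hours at 37 degrees Celsius. CCF4 read at 460/530 nm ratio; positive and negative modulators judged by AC50.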

[3] = NFAT Signaling Pathway (AID 444); details: Jurkat NFAT-bla M1, carbachol, beta-lactamase ratio, 5 h; at 7.69 µM (top of the series) unless noted;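 note: carbachol stimulus at about its EC50 of 1 µM final; % is set by controls: 0 for no effect and ±100 for the full control effect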
How it was run: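 Read-out: CCF4 FRET ratio (460 nm/530 nm) after 1 h RT dye loading, used for %activity and AC50 from titration series. Cells: Jurkat NFAT-β-lactamase/M1 line, treated with compound plus 1 uM carbachol for 5 h, 37 °C.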

[4] = Stat Signaling Pathway (AID 446); details: ME-180 (cervical carcinoma) SIE beta-lactamase reporter, IL-6 stimulated, 5 h; at 7.69 µM (top of the series) unless noted;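 note: ME-180 cervical cancer cells given 40 pM IL-6 alongside compound; SIE-controlled beta-lactamase reporter measured as 460/530 nm FRET emission ratio; % is set by controls: 0 for no effect and ±100 for the full control effect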
How it was run: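 IL-6/STAT signaling read in ME-180 cells via an SIE beta-lactamase reporter. Stimulus was 40 pM IL-6 (its AC50) for 5 hrs, so both activation and inhibition register.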

[5] = biological target: Glucocorticoid receptor (Homo sapiens) (UniProt P04150); assay: GR-GFP Redistribution (AID 450;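 active = compounds whose dose series gives a full or clear partial fitted curve of increased nuclear translocation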; note: potency is the fitted concentration of half-maximal effect); details: U2OS GR-GFP nuclear translocation, laser cytometry, 2 h
[6] = biological target: Glucocorticoid receptor (Homo sapiens) (UniProt P04150); assay: GR-EFC Redistribution (AID 451; calls by dose curve; note: potency is the fitted concentration of half-maximal effect); details: CHO-K1 GR-EFC translocation, beta-gal luminescence, 2 h
How it was run: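 Translocation of GR-ED fusion to nuclear EA restores b-gal, read by luminescence after 1 h room-temperature detection. Engineered CHO-K1 biosensor cells, 1,000/well, exposed 2 h at 37 C to titrations up to 46 uM final.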

[7] = biological target: Mitogen-activated protein kinase 10 (Mus musculus) (UniProt Q61831); assay: JNK3 AlphaScreen Assay (AID 530); details: JNK3 lysate, c-Jun phosphorylation; series mostly up to 57.1 µM;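 note: kinase came from lysate of stimulated human HepG2 cells; signal reports phosphorylation of biotinylated GST-cJun 1-79 at Ser73 with 10 µM ATP; % is set by controls: 0 for no effect and ±100 for the full control effect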
How it was run: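 Room-temperature AlphaScreen kinase assay; pre-activated HepG2 lysate as JNK3 source, biotin-GST-cJun(1-79) substrate, 10 uM ATP, compound 15 min preincubation.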

[8] = biological target: 3',5'-cyclic-AMP phosphodiesterase 4B (Homo sapiens) (UniProt Q07343); assay: qHTS Assay for Inhibitors of PDE-IV (AID 607; active = well fitted activation curve with a large enough effect in the main read-out, with a control signal flat, not every such curve was filed as active; note: % of control where 0% means no effect); details: HEK293 ACTOne CNG channel cells, membrane potential fluorescence; series mostly up to 22.9 µM
How it was run: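 Live HEK293 cells with a modified cyclic nucleotide-gated (CNG) channel report intracellular cAMP via membrane-potential dye fluorescence (ex 535/em 590 nm). Endogenous PDE-IV was targeted. Compounds were tested at up to 22.9 uM final; RO 20-1724 100 uM served as control.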

[9] = biological target: Cytochrome P450 3A4 (Homo sapiens) (UniProt P08684); assay: qHTS Assay for Activators of Cytochrome P450 3A4 (AID 885; active = well fitted curve in the direction sought with a large enough effect; an effect the other way counts as inactive or inconclusive; note: nearly all actives have a fitted effect of over 65% in size); details: recombinant CYP3A4, Luciferin-PPXE luminescence, 60 min; series mostly up to 57.1 µM
How it was run: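 Quantitative HTS format: compounds preincubated with 20nM human CYP3A4 and Luciferin-PPXE substrate at KM, reaction started by NADPH regeneration, stopped after 60 min, luciferase luminescence read 20 min later.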

[10] = biological target: Cytochrome P450 2D6 (Homo sapiens) (UniProt P10635); assay: qHTS Assay for Inhibitors and Substrates of Cytochrome P450 2D6 (AID 891; active = well fitted curve in the direction sought with a large enough effect; an effect the other way counts as inactive or inconclusive;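 note: luciferin methyl ether substrate demethylated by CYP2D6 with NADPH regeneration; % is set by controls: 0 for no effect and ±100 for the full control effect; nearly all actives have a fitted effect of over 60% in size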); details: recombinant CYP2D6, luciferin-ME EGE luminescence; series mostly up to 11.4 µM
How it was run: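 Human CYP2D6 (5 nM) with 30 uM Luciferin-ME EGE (at Km) in 100 mM KPO4, compound preincubated 10 min, then NADPH regeneration system for 60 min at room temperature. Luciferin read by luminescence; normalized to 1.43 uM quinidine.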

Sequence of Lysosomal acid glucosylceramidase (Homo sapiens) (P04062 whole entry, looked up): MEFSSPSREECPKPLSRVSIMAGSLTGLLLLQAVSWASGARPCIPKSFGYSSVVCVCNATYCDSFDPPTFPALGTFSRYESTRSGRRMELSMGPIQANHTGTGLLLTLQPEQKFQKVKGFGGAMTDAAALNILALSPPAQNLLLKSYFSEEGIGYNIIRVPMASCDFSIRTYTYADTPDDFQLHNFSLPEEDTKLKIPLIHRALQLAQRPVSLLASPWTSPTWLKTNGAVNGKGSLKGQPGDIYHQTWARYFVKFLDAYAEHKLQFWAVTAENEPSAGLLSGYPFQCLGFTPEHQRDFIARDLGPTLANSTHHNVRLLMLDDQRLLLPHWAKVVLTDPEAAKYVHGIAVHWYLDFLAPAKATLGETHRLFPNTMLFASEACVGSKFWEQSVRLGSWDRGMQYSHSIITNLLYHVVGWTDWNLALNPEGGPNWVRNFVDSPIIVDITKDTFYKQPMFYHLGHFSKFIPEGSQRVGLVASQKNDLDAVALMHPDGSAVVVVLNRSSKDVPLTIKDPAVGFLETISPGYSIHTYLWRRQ
Sequence of Glucocorticoid receptor (Homo sapiens) (P04150 whole entry, looked up, the tested form may be a part): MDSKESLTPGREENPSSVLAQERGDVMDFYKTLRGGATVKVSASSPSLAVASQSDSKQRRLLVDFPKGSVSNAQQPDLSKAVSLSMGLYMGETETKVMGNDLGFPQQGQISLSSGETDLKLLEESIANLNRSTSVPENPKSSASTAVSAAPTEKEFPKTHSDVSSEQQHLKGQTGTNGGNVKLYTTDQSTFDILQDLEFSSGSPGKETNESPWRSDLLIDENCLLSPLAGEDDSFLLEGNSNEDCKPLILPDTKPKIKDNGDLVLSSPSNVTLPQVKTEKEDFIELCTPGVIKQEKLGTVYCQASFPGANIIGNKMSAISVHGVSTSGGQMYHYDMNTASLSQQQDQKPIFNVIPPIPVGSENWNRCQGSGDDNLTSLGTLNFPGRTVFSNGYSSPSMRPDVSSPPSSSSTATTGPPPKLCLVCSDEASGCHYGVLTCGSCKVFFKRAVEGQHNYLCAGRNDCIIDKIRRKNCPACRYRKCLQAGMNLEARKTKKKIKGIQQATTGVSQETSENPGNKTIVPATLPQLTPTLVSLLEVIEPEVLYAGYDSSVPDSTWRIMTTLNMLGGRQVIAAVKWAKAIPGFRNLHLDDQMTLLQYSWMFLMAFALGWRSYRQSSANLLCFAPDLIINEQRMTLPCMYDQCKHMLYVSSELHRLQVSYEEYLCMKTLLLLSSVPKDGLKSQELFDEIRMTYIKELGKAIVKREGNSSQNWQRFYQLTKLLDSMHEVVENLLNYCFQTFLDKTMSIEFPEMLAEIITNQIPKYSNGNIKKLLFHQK
Sequence of 3',5'-cyclic-AMP phosphodiesterase 4B (Homo sapiens) (Q07343 whole entry, looked up): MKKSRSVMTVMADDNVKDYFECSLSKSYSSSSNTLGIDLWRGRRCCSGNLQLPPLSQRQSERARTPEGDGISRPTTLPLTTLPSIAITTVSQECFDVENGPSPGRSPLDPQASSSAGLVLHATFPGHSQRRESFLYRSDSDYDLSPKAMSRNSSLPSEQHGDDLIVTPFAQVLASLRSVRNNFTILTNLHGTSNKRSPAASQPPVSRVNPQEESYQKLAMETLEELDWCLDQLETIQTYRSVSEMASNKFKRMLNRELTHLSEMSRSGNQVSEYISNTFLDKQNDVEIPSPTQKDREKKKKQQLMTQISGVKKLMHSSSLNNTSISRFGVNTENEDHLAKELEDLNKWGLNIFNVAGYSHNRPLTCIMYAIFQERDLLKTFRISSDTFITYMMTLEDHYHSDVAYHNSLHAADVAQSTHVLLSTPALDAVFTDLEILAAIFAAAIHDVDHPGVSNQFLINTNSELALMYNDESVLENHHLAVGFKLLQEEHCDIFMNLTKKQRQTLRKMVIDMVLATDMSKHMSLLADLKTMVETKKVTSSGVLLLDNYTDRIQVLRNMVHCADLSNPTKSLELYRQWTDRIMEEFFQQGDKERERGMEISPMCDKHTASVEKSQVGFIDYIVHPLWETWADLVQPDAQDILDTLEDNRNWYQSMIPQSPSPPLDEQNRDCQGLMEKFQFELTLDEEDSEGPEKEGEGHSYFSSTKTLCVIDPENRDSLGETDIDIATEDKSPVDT
Sequence of Cytochrome P450 2D6 (Homo sapiens) (P10635 whole entry, looked up): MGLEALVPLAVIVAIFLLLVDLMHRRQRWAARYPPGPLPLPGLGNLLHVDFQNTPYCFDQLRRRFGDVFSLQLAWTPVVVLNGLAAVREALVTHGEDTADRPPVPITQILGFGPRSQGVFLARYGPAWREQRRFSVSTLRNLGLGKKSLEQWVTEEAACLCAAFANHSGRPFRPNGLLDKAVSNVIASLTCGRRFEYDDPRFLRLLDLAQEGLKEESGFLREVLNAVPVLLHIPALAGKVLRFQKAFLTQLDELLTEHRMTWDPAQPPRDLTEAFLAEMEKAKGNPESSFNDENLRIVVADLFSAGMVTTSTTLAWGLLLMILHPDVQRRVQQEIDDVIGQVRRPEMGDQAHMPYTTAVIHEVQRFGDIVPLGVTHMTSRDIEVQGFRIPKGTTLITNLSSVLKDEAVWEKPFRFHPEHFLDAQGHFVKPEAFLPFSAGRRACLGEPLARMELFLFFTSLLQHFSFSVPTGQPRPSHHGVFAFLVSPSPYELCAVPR
Sequence of Cytochrome P450 3A4 (Homo sapiens) (P08684 whole entry, looked up): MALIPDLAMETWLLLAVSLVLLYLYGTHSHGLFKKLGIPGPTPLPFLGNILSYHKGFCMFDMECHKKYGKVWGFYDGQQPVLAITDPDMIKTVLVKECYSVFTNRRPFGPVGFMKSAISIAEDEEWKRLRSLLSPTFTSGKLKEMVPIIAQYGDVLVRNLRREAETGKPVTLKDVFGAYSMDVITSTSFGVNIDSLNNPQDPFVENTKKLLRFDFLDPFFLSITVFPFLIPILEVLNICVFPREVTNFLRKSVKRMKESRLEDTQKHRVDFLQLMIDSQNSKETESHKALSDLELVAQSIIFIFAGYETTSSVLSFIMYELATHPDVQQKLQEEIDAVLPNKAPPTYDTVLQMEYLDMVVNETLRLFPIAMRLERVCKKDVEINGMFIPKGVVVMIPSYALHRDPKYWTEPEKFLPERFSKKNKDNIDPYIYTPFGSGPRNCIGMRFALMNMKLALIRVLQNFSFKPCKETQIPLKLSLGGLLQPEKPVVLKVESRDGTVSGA

Compound | Potency [1] | activity change, negative = inhibition [2] | activity change, negative = inhibition [3] | activity, negative = inhibition [4] | Potency [5] | Potency [6] | activity change, negative = inhibition [7] | outcome [8] | activity change, positive = activation [9] | Potency [10]
c1nc(N2CC2)c2cnn([C@@H]3CCCCO3)c2n1 | > 11.4 µM | 5.4% | 7.32% | -5.16% | > 46 µM | > 9.22 µM | 0.68% [at 11.4 µM] | inactive | – | –
O.O.[NH-]C1(C(=O)O)CCCC1.[NH-]C1(C(=O)O)CCCC1.[Ni+2] | > 11.4 µM | 8.54% | -0.81% | -5.65% | > 46 µM | > 9.22 µM | -2.59% [at 11.4 µM] | inactive | – | –
CC(C)[C@@H](Br)C(=O)NCC(=O)O | > 11.4 µM | 5.1% | 0.167% | 11.3% | > 46 µM | > 9.22 µM | 4.52% [at 11.4 µM] | inactive | – | –
Cc1ccc(S(=O)ON2CCC(C(=O)O)(c3ccccc3)CC2)cc1 (stereo unspecified) | > 11.4 µM | -1.29% | 5.73% | 8.69% | > 46 µM | > 9.22 µM | 5.44% [at 11.4 µM] | inactive | – | –
O=C(O)[C@H](Cc1cnc[nH]1)N1C(=O)c2ccccc2C1=O | > 11.4 µM | -8.47% | 7.47% | 4.43% | > 46 µM | > 9.22 µM | 41.7% [at 11.4 µM] | inactive | – | –
O=C(O)c1cccc([As]=[As]c2cccc(C(=O)O)c2)c1 (stereo unspecified) | > 11.4 µM | -0.316% | -6.47% | 2.08% | > 46 µM | > 9.22 µM | -0.547% [at 11.4 µM] | inactive | – | –
CC[C@@](O)(C(=O)O)c1cc2n(c(=O)c1CO)Cc1cc3ccccc3nc1-2 | > 11.4 µM | 0.967% | -9.59% | -0.155% | > 46 µM | > 9.22 µM | 3.55% [at 11.4 µM] | – | -36.6% [at 11.4 µM] | –
O=[As](O)(O)c1ccc(NCc2ccccc2)cc1 | > 11.4 µM | -4.31% | 11% | 11.2% | > 46 µM | > 9.22 µM | 1.56% [at 11.4 µM] | inactive | – | inactive
Nc1c(C(=O)Nc2ccc([As](=O)(O)O)cc2)cnc2nnnn12 | > 11.4 µM | 2.63% | 25.5% | -0.343% | > 46 µM | > 9.22 µM | 0.733% [at 11.4 µM] | inactive | – | –
C[C@]12CN(CC[N+](C)(C)C)C[C@]1(C)[C@@H]1CC[C@@H]2O1 | 6.39 µM (active) | 12.6% | 10.2% | -6.86% | > 46 µM | > 9.22 µM | -2.5% [at 11.4 µM] | inactive | – | –
COc1ccc(C[C@@H]2C(=O)N[C@H](C)C(=O)N(C)[C@@H]3C(=O)N(C)[C@@H](Cc4ccc(O)c(c4)Oc4ccc(cc4)[C@H]3O)C(=O)N[C@@H](C)C(=O)N[C@H](C)C(=O)N2C)cc1 | > 11.4 µM | -121% (active) | -133% (active) | -105% (active) | > 46 µM | > 9.22 µM | 3.04% [at 11.4 µM] | inactive | – | –
C(=NCCN1CCOCC1)=NC1CCCCC1 | > 11.4 µM | -1.14% | 12.1% | 19.2% | > 46 µM | – | 3.92% [at 11.4 µM] | inactive | – | –
O=C(O)C(Oc1nc(=S)[nH]c(=S)[nH]1)(c1ccc(Cl)cc1)c1ccc(Cl)cc1 | > 11.4 µM | 17% | 0.65% | 3.94% | > 46 µM | > 9.22 µM | 5.45% [at 11.4 µM] | inactive | – | –
O=P(O)(OP(=O)(O)c1ccccc1)c1ccccc1 (tested in a mixture with another compound) | > 11.4 µM | -8.54% | -3.07% | 2.23% | > 46 µM | > 9.22 µM | 3.03% [at 11.4 µM] | inactive | – | –
O=S(=O)(NCCO)c1cc[c]([Sb](=[O])([OH])[OH])cc1 | > 11.4 µM | -1.39% | 16.2% | 6.67% | > 46 µM | > 9.22 µM | 1.82% [at 11.4 µM] | – | – | –
O=C(Oc1ccc(S(=O)(=O)F)cc1F)c1ccccc1Cl | > 11.4 µM | -4.95% | 5.76% | -0.302% | > 46 µM | > 9.22 µM | – | inactive | – | –
CC1=NN(c2ccccc2)C(=O)[C@@H]1N=Nc1ccc([As](=O)(O)O)c(O)c1 | > 11.4 µM | 6.32% | 12.3% | -13.3% | > 46 µM | > 9.22 µM | -2.32% [at 11.4 µM] | inactive | – | inactive
Cc1ccc(O)cc1 (tested in a mixture with another compound) | > 11.4 µM | 3.77% | 9.05% | -4.46% | > 46 µM | > 9.22 µM | 1.19% [at 11.4 µM] | inactive | – | –
O=C(O)C[C@H]1OCC=C2CN3CC[C@@]45C6=CC(=O)C(=O)C([N+](=O)[O-])=C6N[C@H]4[C@H]1[C@H]2C[C@@H]35 | > 11.4 µM | 4.93% | 2.25% | 2.08% | > 46 µM | > 9.22 µM | -0.499% [at 11.4 µM] | inactive | – | –
CC(C)(C)c1cc(C#N)cc(Br)c1OP(=O)(Oc1c(Br)cc(C#N)cc1C(C)(C)C)c1ccccc1 | > 11.4 µM | 7.55% | -6.35% | 16.6% | > 46 µM | > 9.22 µM | -1.35% [at 11.4 µM] | inactive | – | –
C[C@@]12Cc3cnc(-c4ccccc4)nc3C[C@@H]1CC[C@@H]1[C@H]3CC[C@@](C)(O)[C@]3(C)CC[C@@H]12 | > 11.4 µM | 5.09% | -13.1% | 1.77% | > 46 µM | > 9.22 µM | 3.79% [at 11.4 µM] | inactive | – | –
N[C@@H](Cc1c[nH]c2cc([N+](=O)[O-])ccc12)C(=O)O | > 11.4 µM | -8.44% | 5.87% | 10.4% | > 46 µM | – | 4.66% [at 11.4 µM] | inactive | – | –
CCSCC[C@H](N)C(=O)O | > 11.4 µM | 4.84% | 3.15% | -0.0113% | > 46 µM | > 9.22 µM | 3.04% [at 11.4 µM] | inactive | – | –
NNc1nncn1N | > 11.4 µM | 17.5% | 5.16% | 18.4% | > 46 µM | – | 3.94% [at 11.4 µM] | inactive | – | –
C[C@@]12CC[C@H]3[C@@H](CC[C@H]4C[C@@H](O)CC[C@]43C)[C@H]1CC[C@@H]2C(=O)C[C@H](O)C(F)(F)F | > 11.4 µM | 5.97% | 5.84% | -6.11% | > 46 µM | > 9.22 µM | -0.552% [at 11.4 µM] | inactive | – | –
C[C@@]12CC[C@H]3[C@H](CCC4=CC(=O)CC[C@H]43)[C@H]1CC[C@H]2OC1(O)C(=O)c2ccccc2C1=O | > 11.4 µM | 1.93% | -18.3% | -10.1% | > 46 µM | > 9.22 µM | -3.36% [at 11.4 µM] | – | – | –
C[C@@](Br)(C(=O)O)[C@H](Br)C(=O)O | > 11.4 µM | 3.08% | 17.1% | 8.31% | > 46 µM | > 9.22 µM | 1.39% [at 11.4 µM] | inactive | – | –
CSc1ccc2c(c1)c(CCN)c(C)n2Cc1ccccc1Cl | > 11.4 µM | 16.6% | 17.6% | -2.31% | > 46 µM | – | -5.61% [at 11.4 µM] | – | – | –
O=S(=O)(Nc1nccs1)c1ccc([As](=O)(O)O)cc1 | > 11.4 µM | 4.77% | 8.49% | 10.3% | > 46 µM | > 9.22 µM | 2.72% [at 11.4 µM] | inactive | – | –
